Source: PubChem BioAssay
Compounds with a hit are over-represented: about 18% of the library has one in this group of screens.
TGFb inhibitor – TGF-b pathway inhibition | HepG2 CAGA-GFP TGF-b/SMAD3 reporter, GFP fluorescence, 18 h; TGF-beta stimulated, 500 pg/mL final | Potency, µM (doses to about 46.1 µM), usual class: inhibitors | 410,000 tested, 1.2% active; further: nearly all actives have a fitted effect of over 65% in size
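Inhibition of TGF-beta-driven CAGA-GFP reporter expression in HEPG2 cells is measured by cellular GFP fluorescence after 18 h stimulation with 500 pg/mL recombinant TGF-beta in 1% FBS medium at 37 degrees C.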
TDP1 inh – inhibitors of human tyrosyl-DNA phosphodiesterase TDP1; Q9NUW8; recombinant TDP1, AlphaScreen DNA substrate cleavage; Potency, µM (highest dose often 130 µM), actives largely listed as inhibitors; 350,000 tested, 0.28% active; AID 485290; further: nearly all actives have a fitted effect of over 40% in size
Target sequence (Q9NUW8 whole entry, looked up): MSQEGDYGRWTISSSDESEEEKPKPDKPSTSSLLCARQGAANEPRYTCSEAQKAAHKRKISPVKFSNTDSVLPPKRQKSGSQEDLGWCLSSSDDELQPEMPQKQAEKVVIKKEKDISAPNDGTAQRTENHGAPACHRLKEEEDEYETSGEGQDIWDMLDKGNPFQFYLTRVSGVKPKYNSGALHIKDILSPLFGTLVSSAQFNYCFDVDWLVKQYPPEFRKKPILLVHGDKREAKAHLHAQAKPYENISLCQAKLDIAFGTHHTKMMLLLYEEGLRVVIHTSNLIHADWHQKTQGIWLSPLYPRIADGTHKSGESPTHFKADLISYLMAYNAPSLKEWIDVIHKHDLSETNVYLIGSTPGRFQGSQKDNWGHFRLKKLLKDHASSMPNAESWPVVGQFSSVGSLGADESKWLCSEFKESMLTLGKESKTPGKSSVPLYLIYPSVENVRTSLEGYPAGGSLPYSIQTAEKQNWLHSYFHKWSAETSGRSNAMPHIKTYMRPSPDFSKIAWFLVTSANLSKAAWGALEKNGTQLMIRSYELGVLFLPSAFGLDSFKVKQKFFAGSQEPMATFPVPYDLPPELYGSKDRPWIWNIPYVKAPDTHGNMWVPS
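Recombinant E. coli-expressed Tdp1 (1 nM) preincubated with compound 15 min at RT, then 5'-biotin/3'-phosphotyrosine-FITC DNA substrate (15 nM) added for 5 min. AlphaScreen beads (10 ug/ml) added, 10 min RT; tyrosine-FITC cleavage read as signal loss.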
IL-1B inflam inh – inhibitors of inflammasome signaling (IL-1 beta secretion). THP-1 LPS/ATP IL-1B secretion, AlphaLISA, 16 h; hits give low values. activity change, % at 57.5 µM. 360,000 tested, 4.7% active; in the data active means activity change below about -50%; inconclusive means mostly about -30% to -49%
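Secreted IL-1B measured by AlphaLISA bead assay after 16 h compound exposure of THP-1 cells; compounds (final up to 57.5 uM) added 1 h before LPS (250 ng/mL) and ATP (1.25 mM) stimulation; lower signal means less secretion.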
TDP1 cell CPT – growth inhibition of DT40 Tdp1-/-;hTDP1 cells with camptothecin (screen for TDP1 inhibitors). chicken DT40 Tdp1-/-;hTDP1 cells + 20 nM CPT, ATP luminescence, 48 h. Potency, µM (highest dose often 46.2 µM), hits mostly inhibitors. 420,000 tested, 12% active. AID 686979; further: nearly all actives have a fitted effect of over 55% in size
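Cell growth measured by CellTiter-Glo luminescence after a minimum 48 h, 37 C compound exposure with 20 nM CPT in Tdp1-knockout DT40 cells stably expressing hTDP1, seeded 400/well; qHTS titration format.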
HepG2 viability – HepG2 cytotoxicity, counter-screen for TGF-b inhibitors; HepG2 CAGA-GFP viability, ATP luminescence, 18 h; Potency, µM (series often up to 46.1 µM), actives largely listed as cytotoxic; 410,000 tested, 0.76% active; AID 588856
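CellTiter-Glo luminescence gave cytotoxicity after 18 hours at 37 degrees C. The cells were HepG2 CAGA-GFP in 1% FBS DMEM, stimulated with 500 pg/mL TGF-beta after compound addition. %Activity was normalised to no-cell wells (complete cell-killing) and DMSO (no toxicity), and curves were fitted and classified.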
TDP1 cell noCPT – qHTS for Inhibitors of human tyrosyl-DNA phosphodiesterase 1 (TDP1): qHTS in cells in absence of CPT; DT40 Tdp1-/- hTDP1 cells, no CPT, ATP luminescence, 48 h; 420,000 tested, 15% active; Potency, µM (series often up to 46.2 µM), most hits filed as inhibitors; further: nearly all actives have a fitted effect of over 55% in size
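Growth kinetics read by CellTiter-Glo luminescence after ≥48 hr at 37 °C. Cells: DT40 Tdp1-/- stably carrying human TDP1, 400 per well, compound exposure in the absence of CPT (DMSO vehicle).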
A number is an active result; - = inactive; ? = inconclusive; . = not tested or not shown; [ ] = remark or other dose. Unless noted, the call rests on the fitted dose curve; in most records, active means well fitted curve in the direction sought with a large enough effect; inconclusive means small, poorly fitted or top-dose-only effect, or another doubt; inactive means no such curve, though single readings can be large; an effect the other way counts as inactive or inconclusive.

SMILES	TGFb inhibitor	TDP1 inh	IL-1B inflam inh	TDP1 cell CPT	HepG2 viability	TDP1 cell noCPT
CNc1cccccc1=S	-	3.5µM	-	3.3µM	-	4.6µM
Cc1ccc(CN2C(=O)C3(c4ccccc42)N(c2cccc(F)c2)C(=O)CS3(=O)=O)cc1 (stereo unspecified)	-	-	.	14.6µM	-	?
Cc1ccc(C(c2cc(Cl)c3cccnc3c2O)N2CCN(C)CC2)cc1 (stereo unspecified)	?	.	-	?	-	?
Cc1ccc(N(CN2C(=O)C3CC=CCC3C2=O)C(=O)c2ccco2)cc1Cl (stereo unspecified)	-	-	-	-	-	-
Cc1cc(-c2ccnc(-n3ncc(C(=O)NCC(C)(C)N4CCOCC4)c3C)n2)c(C)s1	.	.	.	-[9.04 µM]	.	-
CC(=O)c1c(C)oc2ccc(NS(=O)(=O)c3ccc(C)cc3)cc12	-	-	-	?	-	8.2µM
Cc1ccccc1Nc1cc(C(=O)NCc2cccs2)c2ccccc2n1	-	-	.	21µM	-	?
COc1ccc(-c2cn(CCO)c(CCN)n2)cc1	-	-	-	-	-	-
Cc1cc(-c2nc(-c3ccncc3)no2)ccc1[N+](=O)[O-]	-	.	-	15µM	-	?
Cc1c(-c2nsc(NC(=O)c3cccs3)n2)nnn1-c1ccc(F)cc1	-	-	.	?	-	-
COc1ccc2c(c1)c(=O)oc1cc(OCC(=O)N3CCC(C)CC3)ccc12	-	.	-	?	-	20.6µM
Clc1ccccc1Cc1noc(CN2CCN(Cc3ccccn3)CC2)n1	-	-	-	-	-	?
OCC1CCCCN1C(=S)Nc1cccc(Cl)c1 (stereo unspecified)	?	-	-	-	-	-
O=C(CCN1C(=O)/C(=C/c2ccccc2)SC1=S)NCCc1ccc(O)cc1	?	-	-	16µM	-	?
Cc1ccc2onc(CC(=O)N3CCN(c4ccc(F)cc4)CC3)c2c1	-	-	.	15µM	-	?
O=[N+]([O-])c1cc(S(=O)(=O)c2ccc(N3CCCCC3)c([N+](=O)[O-])c2)ccc1N1CCCCC1	-	-	-	?	-	20.6µM
CCOC(=O)C(N=Nc1nn[nH]n1)C(C)=O (stereo unspecified)	-	.	-	-	-	-
CNC(=S)Nc1ccc(Cc2ccncc2)cc1	-	-	-	-	-	-
CN(C)CCNc1oc(-c2ccc(COc3ccc(Cl)cc3)o2)nc1C#N	?	-	.	16µM	-	8.2µM
C(=N\c1nc2ccccc2n1Cc1ccccc1)/c1cccs1	-	-	-67.5	?	-	?
Cc1cc(NC(=O)CC(C)C)c(=O)n(Cc2ccccc2F)c1	-	.	-	?	-	?
COc1ccc(C2C(C#N)=C(N)N(c3sc4c(c3C#N)CCCC4)C3=C2C(=O)CC(C)(C)C3)cc1 (stereo unspecified)	-	-	-	21µM	-	?
COC(=O)[C@]12CCCCC=C1N(CCC1=CCCCC1)C(=O)[C@H](CC(=O)NCc1ccccc1)C2	.	.	-	?	.	?
COc1ccc(NC(=O)C2CCN(S(=O)(=O)c3ccc4c(c3)NC(=O)CO4)CC2)cc1	-	-	-	-	-	-
CC(C)C[C@@H](CN1CCC[C@@H]1CN1C(=O)C(=O)NC[C@@H]1Cc1ccccc1)N1C[C@H](Cc2ccc(O)cc2)N(CC2CCCCCC2)C(=O)C1=O	?	.	-72	?	-	?
SMILES	TGFb inhibitor	TDP1 inh	IL-1B inflam inh	TDP1 cell CPT	HepG2 viability	TDP1 cell noCPT
CCOC(=O)CSc1cc(CS(=O)(=O)c2ccccc2)nc(-c2ccccc2)n1	-	-	-	-	-	-
Cc1ccc(C(=O)C2(C)C3c4cc(Br)ccc4OC(=O)C32C(=O)c2ccco2)cc1 (stereo unspecified)	-	-	-	-	-	?
CC(C)(C)NC(=O)C(c1ccc(C#N)cc1)n1c(=O)c(-c2ccco2)nc2ccccc21 (stereo unspecified)	.	.	-	?	.	?
O=C(N/N=C/c1ccc2c(c1)OCO2)c1ccccn1	-	-	-	?	7.08µM	?
Cc1ccc(CN2C(=O)N/C(=C\c3cccn3-c3cccc(C(=O)O)c3)C2=O)cc1	-	-	-	8.2µM	-	7.31µM
COc1ccc(C(=O)NCC(=O)N/N=C/c2ccco2)cc1OC	-	-	-	?	-	-
Cc1c(C(=O)NCc2ccc(C(F)(F)F)cc2)sc(=O)n1Cc1ccc(S(=O)(=O)N(C)C)cc1	?	.	-	23µM	-	23µM
COc1cccc(SCc2noc(C(=O)NCCC(C)C)c2C(=O)NCCC(C)C)c1	-	.	-	18µM	-	15µM
Cc1ccc(-c2nc3cccnc3o2)cc1NC(=O)COc1ccc(Cl)cc1C	-	-	-	?	-	?
COc1ccc(NC(=S)N(CCc2c(C)[nH]c3ccc(C)cc23)Cc2cccs2)cc1	?	-	-56	16µM	-	?
COc1ccc(-c2[nH]ncc2-c2csc(C)n2)c(O)c1	-	-	-	?	-	?
CCc1nnc2c(NCc3ccc(F)cc3)nc3ccccc3n12	-	-	.	-	-	-
CC1CCN(C(=S)c2cn(Cc3ccc(F)cc3)c3ccccc23)CC1	-	-	-	?	-	23µM
COc1ccccc1N1CCN(C(=O)c2nc(SC)ncc2Cl)CC1	?	-	.	1µM	-	1µM
COc1ccc(CNC(=O)C(C)N(Cc2ccccc2OC)C(=O)c2snc(C(N)=O)c2N)cc1 (stereo unspecified)	-	.	-	?	-	?
COc1cc(NCC(=O)Nc2cccc(S(=O)(=O)N3CCCCC3)c2)cc(OC)c1OC	-	-	-	-	-	-
Cc1cc(C(F)F)n2ncc(C(=O)NCCc3ccc(Cl)cc3)c2n1	-	-	-	?	-	?
CC1=CC(C)(C)Nc2ccc(OC(=O)CCN3C(=O)c4ccccc4C3=O)cc21	?	-	-99	3.3µM	-	3.7µM
C[C@@H]1CCC[C@H](C)N1	.	-[21 µM]	.	-	.	-
COCCN(Cc1ccc(C)c(Br)c1)S(=O)(=O)c1ccc2[nH]c(=O)ccc2c1	-	-	.	-	-	?
CCc1cccc(NC(=O)Nc2ccc3c(c2)N(C)C(=O)c2ccccc2S3)c1	?	-	.	?	-	23.1µM
COc1cc(CN(C(=O)c2ccccc2[N+](=O)[O-])c2ccccn2)cc(OC)c1OC	?	-	.	?	-	15µM
CCN(CC)c1ccc(S(=O)(=O)N2CCOCC2)cc1NC(=O)COC(=O)/C=C/c1ccco1	-	.	-	23µM	-	26µM
N#Cc1nc(NCC2CC2)nc(Nc2ccccc2)n1	.	-	.	.	.	.
Cc1nc(N/N=C/c2ccc(O)cc2)c2cnn(-c3ccccc3)c2n1	-	-	-74.3	?	15.8µM	23.1µM
